PubChem BioAssay AID1259343 (VanderVen Lab, College of Veterinary Medicine, Cornell …, 2017)
Out of some 6,200 compounds screened, about 2,900 (47%) were called active. No stated cut-off is given here; in the data, active means inhibition above about 50%; inactive means the rest. So high a share suggests a set chosen from earlier hits. Some of the results follow.

assay: Mycobacterium tuberculosis growth inhibition, primary screen (AID 1259343); conditions: inhibition: at 10 µM, stronger effect = higher value; outcome: 10 uM

Q: With `O=C(NCCc1c[nH]c2ccccc12)c1cn(Cc2ccccc2Cl)nn1` as the compound, how does the inhibition read?
A: 21.3% (inactive)

Q: With `Cn1nc(C(=O)Nc2ccc(-c3nccs3)cc2)ccc1=O` as the compound, how does the inhibition read?
A: 85.9% (active)

Q: Which inhibition does the source give for `COc1ccccc1Cn1c(C(=O)N2CCN(C(=O)C(Cl)c3ccccc3)C(C)C2)cc2ccsc21` (configuration not stated) here?
A: 35.9% (inactive)

Q: With `COC(=O)c1sccc1S(=O)(=O)Nc1cc(C)ccc1OC` as the compound, how does the inhibition read?
A: 54.2% (active)

Q: For `S=C(Nc1ccccn1)NC1CC2CCC1C2` (configuration not stated), which inhibition is on record?
A: 97.7% (active)

Q: With `Cc1cc(=O)n2[nH]cc(-c3ccc(Cl)cc3)c2n1` as the compound, how does the inhibition read?
A: -30.9% (inactive)

Q: With `Cc1cc(O)c(S(=O)(=O)c2cc(Cl)c(Cl)cc2Cl)c(=O)[nH]1` as the compound, how does the inhibition read?
A: 60.9% (active)

Q: With `Cc1nn(-c2ccccc2)c2[nH]cc(C(=O)NCc3ccccc3Cl)c(=O)c12` as the compound, how does the inhibition read?
A: 31.5% (inactive)

Q: Which inhibition does the source give for `COCCNC(=O)Cc1cc(-c2cc3ccccc3o2)on1` here?
A: 34.7% (inactive)

Q: With `O=[N+]([O-])c1cc(Br)c(O)c(Br)c1` as the compound, how does the inhibition read?
A: 98.7% (active)

Q: Which inhibition does the source give for `Clc1cccc(-n2ncc3c(N4CCNCC4)nc(Cc4ccccc4)nc32)c1` here?
A: 65.1% (active)

Q: With `Cc1ccc(-c2nc(CN3CCN(c4ccc(Cl)cn4)CC3)c(C)o2)o1` as the compound, how does the inhibition read?
A: 47.3% (inactive)

Q: For `S=c1[nH]nc(-c2cc(-c3cccs3)nc3ccccc23)o1`, which inhibition is on record?
A: inactive

Q: Which inhibition does the source give for `Cc1cccc(N2CCN(CCNc3cncc(Cl)n3)CC2)c1` here?
A: 86.1% (active)

Q: For `COc1cccc(-c2cc3c(Nc4ccc5c(c4)OCO5)nccc3n2C)c1`, which inhibition is on record?
A: 85.6% (active)

Q: Which inhibition does the source give for `Oc1c(C(c2ccncc2)N2CCOCC2)cc(Cl)c2cccnc12` (configuration not stated) here?
A: 101% (active)

Q: With `O=C(NCCc1ccccc1)c1ccc(OC2CCN(C(=O)C3CC34CCC4)CC2)cc1` (configuration not stated) as the compound, how does the inhibition read?
A: 19.3% (inactive)

Q: Which inhibition does the source give for `C=CCn1cnnc1SCC(=O)Nc1ccc(Br)c(C)c1` here?
A: 101% (active)

Q: For `CC(NC(=O)C1Cc2ccccc2O1)c1ccc(Cl)s1` (configuration not stated), which inhibition is on record?
A: 4.06% (inactive)

Q: For `Cc1cc(C)n(C(C)CNS(=O)(=O)c2ccc(Cl)cc2)n1` (configuration not stated), which inhibition is on record?
A: inactive

Q: With `COC(=O)C1=C(C(=O)OC)SC(=C2C(=S)C(C)(C)Nc3ccccc32)S1` as the compound, how does the inhibition read?
A: 27.1% (inactive)

Q: For `CCOc1ccc(Oc2ccc(NC(=O)c3ccc(C)s3)cc2)cc1`, which inhibition is on record?
A: 44.9% (inactive)

Q: Which inhibition does the source give for `Cc1oc(-c2ccc(-c3ccccc3)cc2)nc1CN(Cc1ccccn1)CC1CCCO1` (configuration not stated) here?
A: -19.8% (inactive)

Q: For `C[n+]1c2cc(N)ccc2cc2ccc(N)cc21`, which inhibition is on record?
A: 92% (active)

Q: For `O=C1CCCC(=NNC(=S)NC2CCCCC2)C1`, which inhibition is on record?
A: 55.2% (active)

Q: With `COc1ccc(-c2cc(C(=O)O)n3nc(-c4ccc(Cl)cc4)cc3n2)cc1` as the compound, how does the inhibition read?
A: 41.5% (inactive)

Q: With `COc1cc(NC(=O)C2(c3ccccc3)CC2)c(OC)cc1Cl` as the compound, how does the inhibition read?
A: 16.5% (inactive)

Q: For `CCNc1nc(=S)[nH]c2ccccc12`, which inhibition is on record?
A: -44.3% (inactive)

Q: Which inhibition does the source give for `COc1cccc(NC(=O)N2CCC(Cc3ccc(F)cc3)CC2)c1` here?
A: 47.7% (inactive)

Q: For `C=CCN=c1scc(-c2ccc(Cl)cc2)n1N=Cc1cccnc1`, which inhibition is on record?
A: 9.02% (inactive)

Q: For `CCc1ccc(NC(=O)CCn2cnc3c([nH]c4ccccc43)c2=O)cc1`, which inhibition is on record?
A: 95.4% (active)

Q: With `Cc1cc(C)c(C(O)c2ncc(-c3cccc4ccccc34)[nH]2)c(C)c1` (configuration not stated) as the compound, how does the inhibition read?
A: 78.9% (active)

Q: With `Cc1cc(C)nc(Oc2ccc(Br)cc2Br)n1` as the compound, how does the inhibition read?
A: 75.3% (active)

Q: For `CSCCC(=O)N1CCC(C(=O)Nc2cccc(-c3cccc(Cl)c3)c2)CC1`, which inhibition is on record?
A: 88% (active)

Q: With `Cc1ccc(C(=O)N=c2sccn2Cc2ccc(C(=O)NC(C)c3ccccc3)cc2)cc1` (configuration not stated) as the compound, how does the inhibition read?
A: -8.44% (inactive)

Q: For `O=C(CC1CCCC1)Nc1ccc(S(=O)(=O)C(F)F)cc1`, which inhibition is on record?
A: 11.8% (inactive)

Q: Which inhibition does the source give for `CC1CCc2c(sc(NC(=O)CN3CCOC(C)C3)c2C#N)C1` (configuration not stated) here?
A: 30.6% (inactive)

Q: Which inhibition does the source give for `CC(OC(=O)c1ccc(OCc2ccccc2)cc1)c1nnc(-c2ccccc2)o1` (configuration not stated) here?
A: 26.8% (inactive)

Q: For `CN(C)CCNc1c2c(c(C#N)c3nc4ccccc4n13)CCCC2`, which inhibition is on record?
A: 20% (inactive)

Q: For `O=C(Cn1nnc(-c2cccs2)n1)c1ccc(Cl)s1`, which inhibition is on record?
A: 77.8% (active)

Q: With `NC(Cc1ccc(Cl)cc1)c1csc(Nc2ccc(-c3ccccc3)nn2)n1` (configuration not stated) as the compound, how does the inhibition read?
A: 91.2% (active)

Q: For `COc1ccc2cc(C(=O)C3CCCN(Cc4cccc(C)n4)C3)ccc2c1` (configuration not stated), which inhibition is on record?
A: 42.4% (inactive)

Q: Which inhibition does the source give for `CCc1nnc(NC(=O)C2CC2)s1` here?
A: 68.7% (active)

Q: For `Oc1cccc2ccc(C=Cc3cccc(Br)c3)nc12`, which inhibition is on record?
A: 90.5% (active)

Q: For `CC(C)CC(=O)NCC1CCN(c2ccc(Cl)cc2)C1` (configuration not stated), which inhibition is on record?
A: 68.8% (active)

Q: With `NC(N)=NCc1ccc(Cl)cc1Cl` as the compound, how does the inhibition read?
A: 74.4% (active)

Q: For `CC(=O)c1ccc(C(=O)Nc2sc3c(c2-c2nc4ccccc4s2)CCN(C)C3)cc1`, which inhibition is on record?
A: 83.8% (active)

Q: For `COc1ccc(Cl)cc1C(=O)Nc1cc(-c2cccs2)nn1-c1nc(C)cc(=O)[nH]1`, which inhibition is on record?
A: 96.4% (active)

Q: With `CC(=O)c1ccc(OC(=O)COc2cccc(OCCC(C)C)c2)cc1` as the compound, how does the inhibition read?
A: 67.6% (active)

Q: With `O=C1N(c2ccc(Cl)cc2)C(c2ccc3c(c2)OCO3)C1(F)F` (configuration not stated) as the compound, how does the inhibition read?
A: 78.8% (active)

Q: Which inhibition does the source give for `CCOC(=O)CSc1nnc(Nc2ccc(C)cc2)s1` here?
A: -19.5% (inactive)

Q: Which inhibition does the source give for `Clc1ccc(Cl)c(SCCSc2ncn[nH]2)c1` here?
A: 23.3% (inactive)
